A short description of assay [1]: qHTS assay to identify aromatase inhibitors - cell viability counter screen (AID 743084).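 Note: cells stimulated with testosterone during compound exposure; nearly all actives have a fitted effect of over 55% in size.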 For orientation: Quantitative high-throughput screening tests each substance at several concentrations.
Assay [2] is described as follows: qHTS assay to identify small molecule that activate the aryl hydrocarbon receptor (AhR) signaling pathway - cell viability counter screen (AID 743086).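 Note: HepG2 liver cells carrying the AhR DRE luciferase reporter; series mostly up to about 70 µM; nearly all actives have a fitted effect of over 45% in size.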 The method in brief: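 HepG2-AhR-luc (HG2L7.5c1) cells, 4000/well, treated 24 h at 37 C with compound; viability measured as CellTiter-Fluor fluorescence after 30 min in the same wells as the luciferase read.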
Assay [3] deals with Peroxisome proliferator-activated receptor gamma (Homo sapiens) (UniProt P37231). The assay can be described thus: qHTS assay to identify small molecule antagonists of the peroxisome proliferator-activated receptor gamma (PPARg) signaling pathway (AID 743191; calls by dose curve; note: series mostly up to about 63 µM; nearly all actives have a fitted effect of over 30% in size). In a few lines: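 GeneBLAzer PPARg UAS-bla HEK293H cells, 5 h post-plating, exposed to compounds 17 h at 37C. LiveBLAzer B/G FRET substrate added for 1 h at room temperature; beta-lactamase reporter read by fluorescence intensity.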

Assay [4] can be described thus: qHTS assay to identify small molecule antagonists of the peroxisome proliferator-activated receptor gamma (PPARg) signaling pathway - cell viability counter screen (AID 743194). Note: nearly all actives have a fitted effect of over 55% in size. In a few lines:
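Cytotoxicity counter screen in PPARg-bla HEK293H cells, same wells as reporter assay. Compounds plus 50 nM rosiglitazone (final) for 17 h at 37 C, then viability read by CellTiter-Glo luminescence.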

Assay [5] can be described thus: qHTS assay for small molecule agonists of the antioxidant response element (ARE) signaling pathway - cell viability counter screen (AID 743203; calls by dose curve; note: nearly all actives have a fitted effect of over 55% in size). In a few lines: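 Parallel cytotoxicity read-out for the ARE-bla screen: HepG2 reporter cells, 16 hrs with compounds, then CellTiter-Glo luminescence.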
The nature of assay [6]: qHTS assay for small molecule activators of the heat shock response signaling pathway - cell viability counter screen (AID 743209). Note: nearly all actives have a fitted effect of over 50% in size. In a few lines: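 To flag cytotoxic compounds, HSE-bla HeLa cells plated at 1500 cells/well were dosed for 5 h at 37 C, followed by the reporter FRET read and then CellTiter-Glo, with luminescence recorded 30 min after reagent addition.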
The nature of assay [7]: qHTS assay to identify small molecule agonists of the peroxisome proliferator-activated receptor delta (PPARd) signaling pathway - cell viability counter screen (AID 743211). Note: nearly all actives have a fitted effect of over 55% in size. Note: potency is the fitted concentration of half-maximal effect. The method in brief: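 Luminescent ATP viability assay (CellTiter-Glo, 30 min RT) in UAS-bla HEK293H cells carrying the PPAR delta reporter construct, 3000 cells/well, after a 17 h compound treatment at 37 C.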

Assay [8] addresses Peroxisome proliferator-activated receptor delta (Homo sapiens) (UniProt Q03181). The assay is described as follows: qHTS assay to identify small molecule agonists of the peroxisome proliferator-activated receptor delta (PPARd) signaling pathway (AID 743212; calls by dose curve). In a few lines: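 Read-out: beta-lactamase FRET fluorescence after 2 h room-temperature incubation with LiveBLAzer B/G substrate. Cells were HEK293H carrying a UAS-bla reporter for PPARd, treated at 37 C with DMSO-dissolved compounds.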

Assay [9] can be described thus: qHTS assay to identify small molecule antagonists of the peroxisome proliferator-activated receptor delta (PPARd) signaling pathway - cell viability counter screen (AID 743213). Note: nearly all actives have a fitted effect of over 50% in size. Note: potency is the fitted concentration of half-maximal effect. In a few lines: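 Agonist-stimulated (L165041, 300 nM final) HEK293H PPARd UAS-bla cells are exposed to compounds for 17 h at 37 C, and ATP-based luminescence (CellTiter-Glo) from the same wells reports cytotoxicity.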

Assay [10] has as its target Peroxisome proliferator-activated receptor delta (Homo sapiens) (UniProt Q03181). The assay can be described thus: qHTS assay to identify small molecule antagonists of the peroxisome proliferator-activated receptor delta (PPARd) signaling pathway (AID 743215; active = well fitted inhibition curve with a large enough effect in the signal ratio in the repeat runs, not every such curve was filed as active; the % refers to the signal ratio; note: series mostly up to about 62 µM). The method in brief:
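Screen format: qHTS, antagonist mode. HEK293H PPARd-bla cells received compound and 300 nM L165041 (final), 17 h, 37 C. Beta-lactamase detected via FRET substrate fluorescence, 2 h, room temperature.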

Assay [11] can be described thus: qHTS assay to identify small molecule agonists of the farnesoid-X-receptor (FXR) signaling pathway - cell viability counter screen (AID 743218). Note: nearly all actives have a fitted effect of over 45% in size. In a few lines: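 Same-well cytotoxicity check on FXR-UAS-bla HEK 293T cells: 5 h attachment, 16 h compound at 37 C, CellTiter-Glo luminescence read at room temperature after 30 min.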
The nature of assay [12]: qHTS assay to identify small molecule antagonists of the farnesoid-X-receptor (FXR) signaling pathway - cell viability counter screen (AID 743221; active = well fitted cell-killing curve with a large enough effect in the repeat runs, not every such curve was filed as active; note: nearly all actives have a fitted effect of over 50% in size; note: potency is the fitted concentration of half-maximal effect). The method in brief: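 In GeneBLAzer FXR-UAS-bla HEK 293T cells stimulated with 50 uM chenodeoxycholic acid (final), compounds acted for 16 h at 37 C. Viability was assessed afterwards by CellTiter-Glo luminescence.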
Assay [13] has as its target Peroxisome proliferator-activated receptor gamma (Homo sapiens) (UniProt P37231). The assay is described as follows: qHTS assay to identify small molecule agonists of the peroxisome proliferator-activated receptor gamma (PPARg) signaling pathway (AID 743094; active = well fitted activation curve with a large enough effect in the signal ratio in the repeat runs, not every such curve was filed as active; the % refers to the signal ratio). The method in brief: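 Fluorescence-based beta-lactamase readout in HEK293H PPARg UAS-bla cells after 17 h compound exposure (37C) and 1 h B/G FRET substrate incubation at room temperature.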

Assay [14] can be described thus: qHTS assay for small molecule agonists of the antioxidant response element (ARE) signaling pathway (AID 743202; active = well fitted activation curve with a large enough effect in the signal ratio in the repeat runs, not every such curve was filed as active; the % refers to the signal ratio). The method in brief: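 HepG2 ARE-bla reporter line, 2,000 cells/well; 5 h preincubation 37 C/5% CO2; compound (DMSO) 16 h 37 C; B/G FRET substrate 2 h RT; fluorescence intensity.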
For assay [15], the target named is Vitamin D3 receptor (Homo sapiens) (UniProt P11473). The assay is described as follows: qHTS assay to identify small molecule agonists of the vitamin D receptor (VDR) signaling pathway (AID 743222; calls by dose curve). In a few lines:
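Using LiveBLAzer B/G FRET detection, agonism was scored in VDR-bla cells exposed overnight (16 h, 37C) to DMSO-dissolved compounds; substrate incubation was 2 h at room temperature.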

For assay [16] the target is unchanged. The assay is described as follows: qHTS assay to identify small molecule antagonists of the vitamin D receptor (VDR) signaling pathway (AID 743223; active = well fitted inhibition curve with a large enough effect in the signal ratio in the repeat runs, not every such curve was filed as active; the % refers to the signal ratio). In a few lines: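 Agonist 1alpha,25-dihydroxyvitamin D3 (3 nM in well) was added with each compound to VDR-bla cells preincubated 4 h. Cells stood 16 h at 37C, then FRET substrate 2 h at room temperature; fluorescence intensity recorded.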

Assay [17] is described as follows: qHTS assay for small molecule activators of the heat shock response signaling pathway (AID 743210; active = well fitted activation curve with a large enough effect in the signal ratio in the repeat runs, with a control signal flat, not every such curve was filed as active; the % refers to the signal ratio;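 note: HeLa cells with beta-lactamase reporter driven by heat shock elements; series mostly up to about 63 µM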). In a few lines:
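Beta-lactamase reporter read-out: FRET substrate fluorescence after 2.5 h at RT, following 5 h compound treatment at 37 C of HeLa cells carrying HSE-driven bla reporter; quantitative HTS format.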

Assay [18] deals with Bile acid receptor (Homo sapiens) (UniProt Q96RI1). The assay is described as follows: qHTS assay to identify small molecule antagonists of the farnesoid-X-receptor (FXR) signaling pathway (AID 743217; active = well fitted inhibition curve with a large enough effect in the signal ratio in the repeat runs, not every such curve was filed as active; the % refers to the signal ratio). The method in brief:
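Quantitative HTS, beta-lactamase reporter format: FXR-UAS-bla HEK 293T cells co-treated 16 h at 37 °C with compounds and 50 uM final chenodeoxycholic acid, then read by B/G FRET fluorescence.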

For assay [19] the target is unchanged. The assay is described as follows: qHTS assay to identify small molecule agonists of the farnesoid-X-receptor (FXR) signaling pathway (AID 743220; active = well fitted activation curve with a large enough effect in the signal ratio in the repeat runs, not every such curve was filed as active; the % refers to the signal ratio). In a few lines:
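FXR-UAS-bla HEK 293T cells carrying a UAS-driven beta-lactamase reporter were plated for 5 h at 37C/5% CO2, then exposed to DMSO-dissolved Tox21 10K compounds for 16 h at 37C. A LiveBLAzer B/G FRET substrate was loaded for 2 h at room temperature before fluorescence reading.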

The target of assay [20] is Aryl hydrocarbon receptor (Homo sapiens) (UniProt P35869). The assay is described as follows: qHTS assay to identify small molecule that activate the aryl hydrocarbon receptor (AhR) signaling pathway (AID 743085).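 Note: HG2L7.5c1 human HepG2 liver cells with stably integrated DRE-driven firefly reporter; series mostly up to about 70 µM; nearly all actives have a fitted effect of over 15% in size.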 The method in brief:
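24 h compound exposure, 37C, HepG2-derived HG2L7.5c1 cells with DRE-responsive luciferase. Readouts: fluorescence viability, then luminescence at room temperature after 30 min.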

Results filed as inconclusive are left out. Calls of active or inactive are those of the source. Unless noted, calls come from the whole dose curve; as a rule, active = well fitted curve in the direction sought with a large enough effect in the repeat runs; inconclusive = weak or mixed curves; inactive = no such curve, though single readings can be large; an effect the other way counts as inactive or inconclusive.

Sequence of Bile acid receptor (Homo sapiens) (Q96RI1 whole entry, looked up): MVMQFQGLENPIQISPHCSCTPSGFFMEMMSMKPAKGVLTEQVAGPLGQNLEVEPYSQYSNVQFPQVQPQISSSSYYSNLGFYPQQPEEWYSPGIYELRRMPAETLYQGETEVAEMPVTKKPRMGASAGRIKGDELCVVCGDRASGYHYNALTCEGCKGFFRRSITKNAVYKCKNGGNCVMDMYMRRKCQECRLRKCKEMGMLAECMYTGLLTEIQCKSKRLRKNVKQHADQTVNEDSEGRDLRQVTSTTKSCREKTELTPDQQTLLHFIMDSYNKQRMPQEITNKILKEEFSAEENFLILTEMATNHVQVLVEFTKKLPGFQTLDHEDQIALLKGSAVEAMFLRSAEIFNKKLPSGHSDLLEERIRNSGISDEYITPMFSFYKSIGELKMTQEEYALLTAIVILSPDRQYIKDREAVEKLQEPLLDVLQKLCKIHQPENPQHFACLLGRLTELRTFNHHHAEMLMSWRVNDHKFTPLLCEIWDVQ
Sequence of Peroxisome proliferator-activated receptor delta (Homo sapiens) (Q03181 whole entry, looked up): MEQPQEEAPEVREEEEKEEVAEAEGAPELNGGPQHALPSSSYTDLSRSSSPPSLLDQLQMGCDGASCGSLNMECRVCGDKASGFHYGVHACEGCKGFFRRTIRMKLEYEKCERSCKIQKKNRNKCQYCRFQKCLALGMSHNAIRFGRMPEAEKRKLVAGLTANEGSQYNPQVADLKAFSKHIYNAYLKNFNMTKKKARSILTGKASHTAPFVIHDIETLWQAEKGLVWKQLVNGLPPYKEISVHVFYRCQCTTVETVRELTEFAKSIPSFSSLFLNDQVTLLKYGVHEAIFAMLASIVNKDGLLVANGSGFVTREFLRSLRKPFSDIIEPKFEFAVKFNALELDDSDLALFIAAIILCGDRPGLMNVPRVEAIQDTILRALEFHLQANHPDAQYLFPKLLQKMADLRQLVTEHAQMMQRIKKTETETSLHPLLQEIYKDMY
Sequence of Vitamin D3 receptor (Homo sapiens) (P11473 whole entry, looked up): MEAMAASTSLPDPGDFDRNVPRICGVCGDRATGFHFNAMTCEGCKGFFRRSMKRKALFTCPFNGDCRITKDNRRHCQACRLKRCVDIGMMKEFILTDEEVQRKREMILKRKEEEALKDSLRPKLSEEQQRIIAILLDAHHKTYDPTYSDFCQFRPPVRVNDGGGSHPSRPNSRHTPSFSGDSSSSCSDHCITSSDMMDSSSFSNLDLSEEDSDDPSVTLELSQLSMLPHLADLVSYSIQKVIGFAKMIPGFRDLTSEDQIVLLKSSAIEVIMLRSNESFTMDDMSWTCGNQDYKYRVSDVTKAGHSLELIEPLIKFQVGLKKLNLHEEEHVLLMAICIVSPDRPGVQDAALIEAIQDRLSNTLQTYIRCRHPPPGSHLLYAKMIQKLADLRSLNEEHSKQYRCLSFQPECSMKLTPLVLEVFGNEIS
Sequence of Peroxisome proliferator-activated receptor gamma (Homo sapiens) (P37231 whole entry, looked up): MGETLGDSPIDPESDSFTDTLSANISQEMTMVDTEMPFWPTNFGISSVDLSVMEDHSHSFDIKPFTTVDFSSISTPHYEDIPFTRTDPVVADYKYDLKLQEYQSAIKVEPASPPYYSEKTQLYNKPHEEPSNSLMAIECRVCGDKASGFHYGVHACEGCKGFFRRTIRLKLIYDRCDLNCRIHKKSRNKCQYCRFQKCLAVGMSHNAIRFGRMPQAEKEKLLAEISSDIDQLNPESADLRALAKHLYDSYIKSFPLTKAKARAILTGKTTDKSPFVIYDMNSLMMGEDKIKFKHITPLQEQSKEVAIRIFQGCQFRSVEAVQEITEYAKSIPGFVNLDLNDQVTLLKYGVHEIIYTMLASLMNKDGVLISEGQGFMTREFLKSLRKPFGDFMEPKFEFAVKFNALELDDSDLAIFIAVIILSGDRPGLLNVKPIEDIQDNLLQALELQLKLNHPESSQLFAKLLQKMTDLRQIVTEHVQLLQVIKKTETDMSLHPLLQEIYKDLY
Sequence of Aryl hydrocarbon receptor (Homo sapiens) (P35869 whole entry, looked up): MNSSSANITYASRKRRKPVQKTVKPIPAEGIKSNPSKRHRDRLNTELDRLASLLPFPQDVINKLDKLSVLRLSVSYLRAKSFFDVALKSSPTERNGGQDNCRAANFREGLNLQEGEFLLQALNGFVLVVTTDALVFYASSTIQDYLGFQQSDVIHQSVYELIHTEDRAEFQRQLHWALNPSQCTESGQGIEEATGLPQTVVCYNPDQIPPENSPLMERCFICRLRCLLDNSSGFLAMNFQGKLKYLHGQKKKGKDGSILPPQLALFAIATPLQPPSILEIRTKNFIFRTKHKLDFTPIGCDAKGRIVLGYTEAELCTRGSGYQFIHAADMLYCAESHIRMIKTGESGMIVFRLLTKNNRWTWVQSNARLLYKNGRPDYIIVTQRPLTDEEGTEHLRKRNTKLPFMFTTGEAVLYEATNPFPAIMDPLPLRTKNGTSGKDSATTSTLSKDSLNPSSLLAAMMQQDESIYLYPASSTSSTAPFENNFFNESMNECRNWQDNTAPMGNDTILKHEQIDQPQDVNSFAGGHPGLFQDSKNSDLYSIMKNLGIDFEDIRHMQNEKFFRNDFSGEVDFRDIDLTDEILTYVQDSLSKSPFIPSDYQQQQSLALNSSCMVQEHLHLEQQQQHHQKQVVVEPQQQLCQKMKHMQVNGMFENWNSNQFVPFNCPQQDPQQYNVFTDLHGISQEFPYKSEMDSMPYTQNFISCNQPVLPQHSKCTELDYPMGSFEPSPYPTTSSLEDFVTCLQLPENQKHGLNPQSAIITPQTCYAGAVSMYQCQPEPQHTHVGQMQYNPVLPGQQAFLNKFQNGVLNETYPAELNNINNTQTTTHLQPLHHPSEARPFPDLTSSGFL

`CSc1nc(NC2CC2)nc(NC(C)(C)C)n1`: the Potency entry in assay [1], in assay [2], in [4], in [7], in assay [9] and in [12] was “inactive” each time. Also, the outcome in [3], in assay [5], in assay [6], in assay [8], in assay [10] and in assay [11] was inactive.
As to `Nc1ccn(C2CO[C@H](CO)O2)c(=O)n1` (stereo partly specified), the Potency result in assay [1], in assay [2], in assay [4], in assay [14], in assay [7] and in [9] was “inactive” in each case. The Potency result in assay [12] is “inactive”. The compound was called inactive in assay [13], in [5], in assay [6], in assay [11], in [15] and in assay [16].
As for `c1ccc(SCCSc2ccccc2)cc1`, the Potency entry in assay [1], in assay [2], in assay [4], in [14], in assay [7] and in assay [9] was “inactive” each time. The Potency result in assay [12] was “inactive”. Moreover, the call in [13], in assay [5], in assay [6], in assay [17], in [8] and in [10] was inactive. For the same compound, the call in assay [18], in assay [11], in [15] and in assay [16] was inactive.
Take `CO`: the Potency result in assay [1], in assay [2], in assay [4], in [14], in assay [7] and in assay [9] was “inactive” throughout. The Potency entry in [12] is “inactive”. The call in [5], in [17], in assay [11] and in assay [15] was inactive.
On to `CC1(C)SC(C)(C)SC(C)(C)S1`, for which the Potency entry in assay [1], in assay [2], in [4], in [14], in assay [7] and in assay [9] was “inactive” each time. Also, the Potency result in [12] is “inactive”. Besides, the outcome in [13], in assay [5], in [6], in assay [17], in assay [10] and in assay [18] was inactive. In addition, the result in assay [11], in assay [19] and in assay [15] was inactive.
For `O=S(=O)(c1cccc2cnccc12)N1CCCNCC1`, the Potency entry in assay [1], in assay [2], in assay [9] and in assay [12] was “inactive” each time. Further, the result in [3], in [5], in assay [17], in [8], in [19] and in assay [15] was inactive.
Turning to `C[C@H]1O[C@@H](n2cc(F)c(=O)[nH]c2=O)[C@H](O)[C@@H]1O`, the Potency result in assay [1], in assay [2], in [4], in assay [7], in assay [9] and in assay [12] was “inactive” in each case. Also, the compound was called inactive in assay [13], in [5], in [6] and in assay [11].
With `CCCCCCCCCCCCCCCCCC(=O)OCCCCCCCCCCCCCC(C)C`, the Potency result in assay [1], in assay [2], in assay [4], in assay [14], in assay [7] and in [9] was “inactive” each time. Further, the compound was called inactive in [5], in assay [6], in assay [17], in assay [8], in [10] and in assay [11]. Also, the call in [15] was inactive.
As for `COc1cc(C)cc(O)c1`, the Potency entry in [1], in [2], in [7], in [9] and in [12] was “inactive” each time. Further, the compound was classed as inactive in assay [13], in [5], in [6], in assay [17], in assay [8] and in assay [10]. Moreover, in assay [11], the compound was called inactive.
Turning to `Nc1ncnc2c1ncn2Cc1c(F)cccc1Cl`, the compound was called inactive in assay [3], in [5], in assay [6], in assay [11] and in assay [16]. The Potency result in [4], in [14], in assay [7] and in [12] was “inactive” throughout.
As to `CN(C)C(=O)C(CCN1CCC(O)(c2ccc(Cl)cc2)CC1)(c1ccccc1)c1ccccc1`, the Potency result in [20] was “inactive”. Further, the compound was classed as inactive in assay [6], in assay [17], in [19] and in [16]. In addition, the Potency in assay [7] is 23.7 µM (active); in assay [9], 11.9 µM (active); in assay [12], 29.8 µM (active).

The record behind these values is PubChem BioAssay (Tox21).
